# High-throughput results (PubChem BioAssay)
# Gal4-VP16 FLuc: inhibits Gal4-VP16 luciferase reporter, ROR gamma counter-screen; AID 2546; Potency, µM (highest dose often 53.6 µM), for inactives: at the top dose activity, negative = inhibition, usual class: inhibitors; Drosophila S2 Gal4-VP16 UAS-luciferase, luminescence, 20 h; hit rate 3.5% among 310,000;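 also: Gal4-VP16 expression switched on by copper sulfate through the metallothionein promoter; nearly all actives have a fitted effect of over 50% in size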
# TDP1 block: blocks human tyrosyl-DNA phosphodiesterase 1; recombinant TDP1, AlphaScreen DNA substrate cleavage; Potency, µM (titrated, usually from 130 µM), without a hit: top-dose activity change, negative = inhibition, usual class: inhibitors; hit rate 0.28% among 350,000; also: nearly all actives have a fitted effect of over 40% in size
# Target sequence (Q9NUW8 whole entry, looked up): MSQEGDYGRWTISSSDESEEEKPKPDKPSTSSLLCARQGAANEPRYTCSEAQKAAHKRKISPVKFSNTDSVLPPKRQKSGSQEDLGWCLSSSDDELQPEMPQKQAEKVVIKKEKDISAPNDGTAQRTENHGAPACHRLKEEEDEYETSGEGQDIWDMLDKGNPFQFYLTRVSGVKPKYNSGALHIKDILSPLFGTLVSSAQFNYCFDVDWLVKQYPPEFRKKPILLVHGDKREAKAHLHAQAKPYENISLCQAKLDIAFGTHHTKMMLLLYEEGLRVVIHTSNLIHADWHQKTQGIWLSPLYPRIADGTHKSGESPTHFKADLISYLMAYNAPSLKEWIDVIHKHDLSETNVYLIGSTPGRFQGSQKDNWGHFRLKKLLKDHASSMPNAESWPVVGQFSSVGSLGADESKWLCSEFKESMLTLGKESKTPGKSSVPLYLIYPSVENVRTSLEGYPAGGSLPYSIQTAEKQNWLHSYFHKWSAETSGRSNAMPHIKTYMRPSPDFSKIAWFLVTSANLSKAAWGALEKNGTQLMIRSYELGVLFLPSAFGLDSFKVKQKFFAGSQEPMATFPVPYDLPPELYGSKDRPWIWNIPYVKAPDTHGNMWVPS
#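 Recombinant E. coli-expressed Tdp1 (1 nM) preincubated with compound 15 min at RT, then 5'-biotin/3'-phosphotyrosine-FITC DNA substrate (15 nM) added for 5 min. AlphaScreen beads (10 ug/ml) added, 10 min RT; tyrosine-FITC cleavage read as signal loss.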
# RORgamma inh: inhibitors of mouse ROR gamma transcriptional activity. hit rate 5.4% among 310,000. P51450. Drosophila S2 Gal4-RORgamma UAS-luciferase reporter, 20 h. Potency, µM (series often up to 53.6 µM), without a hit: at the highest dose activity change, negative = inhibition, most hits filed as inhibitors; also: nearly all actives have a fitted effect of over 60% in size
#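 Stably transfected Drosophila Schneider cells are the test system, with ROR gamma fused to Gal4 and luciferase under UAS control; luminescence is read after 20 hr of 700 uM copper sulfate induction at ambient temperature.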
# DT40 TDP1 CPT: DT40-hTDP1 cell growth loss with CPT. Potency, µM (doses to about 46.2 µM), without a hit: at the highest dose activity change, negative = growth inhibition, usual class: inhibitors. chicken DT40 Tdp1-/-;hTDP1 cells + 20 nM CPT, ATP luminescence, 48 h. hit rate 12% among 420,000; also: nearly all actives have a fitted effect of over 55% in size
#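 Chicken DT40 Tdp1-/- cells complemented with human TDP1, 400 cells/well, exposed to compounds plus 20 nM camptothecin for at least 48 h at 37 C; viability read as ATP content by CellTiter-Glo luminescence.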
# TDP1 cell noCPT: qHTS for Inhibitors of human tyrosyl-DNA phosphodiesterase 1 (TDP1): qHTS in cells in absence of CPT. DT40 Tdp1-/- hTDP1 cells, no CPT, ATP luminescence, 48 h. Potency, µM (series often up to 46.2 µM), inactives show at the highest dose activity change, negative = growth inhibition, usual class: inhibitors. hit rate 15% among 420,000. AID 686978, 2013; also: nearly all actives have a fitted effect of over 55% in size
#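 A cellular qHTS used chicken DT40 cells lacking endogenous Tdp1 but carrying stably transfected human TDP1. Compounds were applied without camptothecin, and cell growth kinetics were judged by ATP-dependent luminescence after ≥48 hr.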
# Starred values were filed as active, the others as inactive; ? = inconclusive; . = no result shown; [ ] = dose if it differs, or a comment. An excerpt weighted towards active compounds, which were near 19% of everything screened. Calls follow the shape of the dose curve; as a rule, active = well fitted curve in the direction sought with a large enough effect; inconclusive = small, poorly fitted or top-dose-only effect, or another doubt; inactive = no such curve, though single readings can be large; an effect the other way counts as inactive or inconclusive. % is scaled to controls: 0 for no effect and ±100 for the full control effect; potency is read from the fitted curve at half-maximal effect.
SMILES,Gal4-VP16 FLuc,TDP1 block,RORgamma inh,DT40 TDP1 CPT,TDP1 cell noCPT
Cc1ccccc1Nc1nc(N)c2ccccc2n1,?,0%,?,?,?
CC1CCN(c2c(NCc3ccc(C(=O)N4c5ccccc5CC4C)cc3)c(=O)c2=O)CC1 (centres undefined),26%,3%,?,18µM*,23µM*
COc1ccc(-c2csc(N3CCSCC3)n2)cc1,-6%,.,6%,-5%,-4%
CC1(C)CC(=O)C2=C(C1)NC(Nc1nc3ccccc3o1)=NC2c1ccccc1Cl (centres undefined),.,0%,.,5.6µM*,7.1µM*
CCNc1cc(N2CCN(C3CCCCC3)CC2)c2noc3c2c1C(=O)c1ccccc1-3,.,9%,.,?,?
COc1ccc(Cl)cc1C(=O)Nc1nc2ccccc2[nH]1,6.3µM*,.,2.2µM*,?,-26%
COC(=O)C1=C(C)NC(C)=C(C(=O)OC)C1C(=O)OCc1nc2cc(C(=O)OC)ccc2c(=O)[nH]1,.,.,.,-15%,-14%
COc1ccc(-n2nnc3c(=O)n(CC(=O)Nc4cc(C)on4)cnc32)cc1,1%,-3%,-14%,-2%,-8%
c1ccc2c(CSCCc3ccncc3)cccc2c1,?,0%,?,23µM*,21µM*
CCc1ccc(NC(=O)c2cc3c(=O)n(Cc4cccs4)ccc3nc2C)cc1,.,8%,.,16µM*,18µM*
c1ccc(-[n+]2nc(Nc3cccc4ccccc34)sc2-c2c3ccccc3cc3ccccc23)cc1,.,12%,.,?,15µM*
CCOC(=O)N1CCN(C(=O)C[C@@H]2C[C@@]3(C(=O)OCC)CCC=C3N(Cc3ccc(Cl)cc3Cl)C2=O)CC1,.,.,.,18µM*,15µM*
CC(C)c1nc(N(C)S(C)(=O)=O)nc(-c2ccc(F)cc2)c1/C=C/C(O)CC(O)CC(=O)O (centres undefined),0%,6%,-4%,-20%,-51%
COC(=O)c1ccc(NC(=S)NC(=O)c2c(-c3ccccc3)noc2C)cc1,?,3%,7.1µM*,14%,-4%
CC1=C(C(=O)Nc2ccccc2)C(c2cccs2)n2nc(SCc3ccccc3F)nc2N1 (centres undefined),.,3%,.,-26%,-27%
O=C(CN1CCN(Cc2cccc3ccccc23)CC1)NCCc1ccccc1,8%,.,40%,-18%,?
CC(=O)c1ccccc1NC(=O)COC(=O)CCCN1C(=O)c2cccc3cccc(c23)C1=O,?,-3%,1%,4%,?
COc1ccc(/C=N/Nc2nnc(Cc3ccc(OC)c(OC)c3)c(=O)[nH]2)cc1,-1%,5%,0%,26µM*,16µM*
Cn1cc(-c2nc3cnc(N4CCNCC4)nc3n(C3CC3)c2=O)c2ccccc21,?,.,?,13µM*,5.8µM*
O=C(N1CCOCC1)N(CCN1CCOCC1)Cc1cccc2ccccc12,-2%,4%,19%,-24%,-16%
NC(=O)c1ccc(O)c2ncccc12,.,0%,.,.,.
COC(=O)c1cc(F)c(-n2cncn2)c(F)c1,1%,2%,11%,-6%,-5%
CCOC(=O)Nc1nc(C)c(C(=O)N(C)C)s1,7%,4%,-26%,-4%,2%
C#CC1(O)CCCC2C3CCC4CC(OC(C)=O)CCC4(C)C3C(=O)CC21C (centres undefined),.,.,.,23µM*,21µM*
CC(=O)c1ccc(OCCCC(=O)N2CCN(S(=O)(=O)c3cccs3)CC2)cc1,4%,6%,28%,?,12µM*
SMILES,Gal4-VP16 FLuc,TDP1 block,RORgamma inh,DT40 TDP1 CPT,TDP1 cell noCPT
CCC1CCCCN1Cc1ccc(OC)c(OC)c1 (centres undefined),3%,3%,?,-9%,-5%
Cc1cc(Nc2cccc(F)c2)n2nc(-c3ccco3)nc2n1,.,1%,.,18µM*,?
CCOc1ccccc1NC(=O)c1c(NC(=O)Cc2ccc(OC)cc2)sc2c1CCC2,.,5%[12.3 µM],.,8.2µM*,5.8µM*
C=C1CCN(C(C)C(=O)OCc2ccc(C)cc2)S(=O)(=O)c2ccccc21 (centres undefined),?,-9%,?,.,.
C[C@@]12CCc3occc3[C@H]1CC[C@]13CC(=O)[C@@H](CC[C@H]12)C3,-4%,11%,-15%,.,.
CC(C)COc1cccc(C(=O)Nc2ccc(CN3CCOCC3)cc2)c1,1%,.,-3%,23µM*,?
O=C(O)c1cc(-c2ccc(/C=N/N3C(=O)C4C5C=CC(CC5)C4C3=O)o2)ccc1Cl (centres undefined),-3%,.,0%,1%,1%
COc1ccc(Oc2ncc3nc(C)c(=O)n(Cc4cccs4)c3n2)cc1,-5%,.,?,?,?
Cc1ccc(C(CNC(=O)Nc2ccc(Cl)cc2)N2CCN(C)CC2)cc1 (centres undefined),5%,2%,-20%,?,?
Cc1c(NC(=O)c2ccc(C(C)(C)C)cc2)cccc1[N+](=O)[O-],?,1%,?,16µM*,21µM*
CC1CC(C)CN(C(=O)c2ccc3c(c2)N(Cc2ccccc2)CCS3)C1 (centres undefined),10%,5%,2%,?,?
C#CC(=O)N(c1ccc(OC)c(OC)c1)C(C(=O)NC1CCCC1)c1cccs1 (centres undefined),8.9µM*,3%,2.5µM*,0.73µM*,0.65µM*
CNC(=S)N1N=C(c2ccc(OC)cc2)CC1c1ccccc1Cl (centres undefined),1%,4%,-37%,?,?
